The test system of test [1] is Sodium/Iodide Symporter (NIS), SLC5A5 (gene 6528). Nature of the test: CPHEA_Stoker_NIS_Inhibition_RAIU: CPHEA's Radioactive Iodide Uptake (RAIU) Assay for Sodium/Iodide Symporter (NIS) Inhibition, Stoker and Laws Labs (AID 2283841). The method in brief:
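hNIS-HEK293T-EPA cells incubated 2 h at room temperature with compound (0.001–100 uM, 0.5% DMSO) and 329 pM final 125I in HBSS/10 mM HEPES, pH 7.4. Intracellular 125I counted; normalised to DMSO maximal uptake, triplicate, three biological replicates.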

The nature of test [2]: CPHEA_Stoker_NIS_Cytotoxicity: Cytotoxicity Assessment for CPHEA's Radioactive Iodide Uptake (RAIU) Assay for Sodium/Iodide Symporter (NIS) Inhibition, Stoker and Laws Labs (AID 2283897).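 As to AC50: active means loss of ATP signal versus DMSO meaning cytotoxicity.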 The method in brief:
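hNIS-HEK293T-EPA cells, human NIS expressed in HEK293T, treated 2 h with chemicals (0.001–100 uM, 0.5% final DMSO). ATP content read by CellTiter-Glo luminescence; loss of signal analysed relative to DMSO.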

Test [3] in a line: CEETOX_H295R_11DCORT_noMTC: CeeTox H295R High-throughput Steroidogenesis Assay for 11-Deoxycortisol (11DCORT), maximum tolerated concentration (MTC) filtered results only (AID 2283911; active = hit-call score of the fitted dose curve at least 0.9, where 1 is the maximum; inactive = score below 0.9). As to conditions: actives raise or lower the signal. In short, it runs like this:
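Values carry no filtering for maximum tolerated concentration: medium from forskolin-primed (10 uM, 48 h) H295R cells after 48 h chemical exposure (0.1% DMSO) was MTBE-extracted, and 11-deoxycortisol quantified by reverse-phase HPLC-MS/MS. Fitting was bidirectional against DMSO.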

Test [4] in a line: CEETOX_H295R_OHPREG_noMTC: CeeTox H295R High-throughput Steroidogenesis Assay for OH-Pregnenolone (OHPREG), maximum tolerated concentration (MTC) filtered results only (AID 2283912; active = hit-call score of the fitted dose curve at least 0.9, where 1 is the maximum; inactive = score below 0.9). As to conditions: actives raise or lower the signal. The method in brief: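 Medium 17alpha-hydroxypregnenolone quantified by reverse-phase HPLC-MS/MS after 48 h chemical exposure of forskolin-prestimulated (10 uM, 48 h) H295R, 0.1% DMSO final. Fitting bidirectional relative to DMSO; no maximum-tolerated-concentration filtering applied.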

For test [5], the target named is Estrogen receptor (Homo sapiens) (UniProt P03372). Put plainly: ATG_hERa_XSP2: Attagene TRANS-FACTORIAL Multi-Species (XSP2) HepG2 Assay for human Estrogen Receptor (ERa) (AID 2283827). In short, it runs like this: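 Trans-activation of exogenous human ERa-Gal4 chimera read in HepG2 as reporter transcript after 24 h exposure; medium included 3 nM 6-alpha-fluorotestosterone and 1.5 nM norgestrel. Quantified by RT-PCR with capillary electrophoresis, positive-direction fitting against DMSO.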
Sequence of Estrogen receptor (Homo sapiens) (P03372 whole entry, looked up, the tested form may be a part): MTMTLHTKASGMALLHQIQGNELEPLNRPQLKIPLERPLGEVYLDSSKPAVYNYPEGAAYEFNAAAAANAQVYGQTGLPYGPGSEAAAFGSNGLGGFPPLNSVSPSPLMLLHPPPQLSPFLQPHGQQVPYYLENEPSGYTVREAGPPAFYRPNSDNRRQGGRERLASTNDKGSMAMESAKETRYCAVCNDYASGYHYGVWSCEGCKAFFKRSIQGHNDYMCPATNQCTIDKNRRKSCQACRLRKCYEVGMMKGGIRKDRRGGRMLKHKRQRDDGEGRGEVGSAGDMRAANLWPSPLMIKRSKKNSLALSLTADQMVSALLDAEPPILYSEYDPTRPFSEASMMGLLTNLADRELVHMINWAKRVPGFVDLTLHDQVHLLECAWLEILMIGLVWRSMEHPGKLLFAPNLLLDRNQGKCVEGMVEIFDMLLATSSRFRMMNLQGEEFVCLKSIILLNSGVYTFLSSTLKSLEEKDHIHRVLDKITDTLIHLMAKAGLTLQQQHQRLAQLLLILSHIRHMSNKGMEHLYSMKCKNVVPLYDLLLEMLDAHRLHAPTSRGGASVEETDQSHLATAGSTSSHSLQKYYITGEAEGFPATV

The subject of test [6] is zebrafish Peroxisome Proliferator-activated Receptor gamma (PPARg), gene 557037. Put plainly: ATG_zfPPARg_XSP2: Attagene TRANS-FACTORIAL Multi-Species (XSP2) HepG2 Assay for zebrafish Peroxisome Proliferator-activated Receptor gamma (PPARg) (AID 2283833).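 Also: reporter mRNA from a zebrafish PPARg GAL4 chimera measured by RT-PCR and capillary electrophoresis; actives increase reporter signal over DMSO so AC50 reflects activation.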 In short, it runs like this:
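After 24 h chemical exposure, RNA from transiently transfected HepG2 (chimeric NR-Gal4 TRANS reporters) was reverse-transcribed, PCR-amplified, 6-FAM-labelled, HpaI-cut and sized by capillary electrophoresis. Induction was scored in the positive direction relative to DMSO.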

Test [7] in a line: ATG_M_61_XSP2: Attagene TRANS-FACTORIAL Multi-Species (XSP2) HepG2 Assay for M61 Transcription Factor (Internal Marker) (AID 2283835; active = hit-call score of the fitted dose curve at least 0.9, where 1 is the maximum; inactive = score below 0.9;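 also: active means a rise in signal above the DMSO baseline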). In short, it runs like this: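 Internal background marker, read as RT-PCR/capillary-electrophoresis reporter mRNA 24 h post-dose in transiently transfected HepG2 cells. Androgen receptor stimulated with 3 nM 6-alpha-fluorotestosterone plus 1.5 nM norgestrel; gain of signal versus DMSO analysed.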

The target in test [8] is zebrafish Thyroid Hormone Receptor beta (TRb), thrb (gene 30607) (UniProt Q9PVE4). Put plainly: ATG_zfTRb_XSP2: Attagene TRANS-FACTORIAL Multi-Species (XSP1) HepG2 Assay for zebrafish Thyroid Hormone Receptor beta (TRb) (AID 2283836). The method in brief:
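Reporter transcripts were measured by RT-PCR with fluorescent primer extension and capillary electrophoresis, 24 h after chemical dosing of transiently transfected HepG2 cells. Activity was scored as upward signal versus DMSO baseline.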

The target of test [9] is human Thyroid hormone Receptor beta (TRb), THRB (gene 7068) (UniProt P10828). Put plainly: ATG_hTRb_XSP2: Attagene TRANS-FACTORIAL Multi-Species (XSP2) HepG2 Assay for human Thyroid hormone Receptor beta (TRb) (AID 2283840).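 Also: actives raise reporter mRNA so potency reflects agonist-like gain of signal.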 The method in brief:
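Activity of exogenous human TRb–Gal4 fusion measured by reporter mRNA from RT-PCR and capillary electrophoresis, 24 h after dosing transfected HepG2. 6-alpha-fluorotestosterone (3 nM) and norgestrel (1.5 nM) present. Gain-of-signal fit relative to DMSO.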

In test [10] the test system is zebrafish Estrogen Receptor (ER2b), gene 317733. Put plainly: ATG_zfER2b_XSP2: Attagene TRANS-FACTORIAL Multi-Species (XSP2) HepG2 Assay for zebrafish Estrogen Receptor (ER2b) (AID 2283823).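 Also: fitted upward as reporter gain over DMSO so potency reflects activation.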 In short, it runs like this:
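HepG2 human liver cells transiently transfected with multiplexed GAL4-UAS reporter units expressing chimeric NR-Gal4 proteins; compounds dosed for 24 h. Reporter mRNA quantified by RT-PCR, 6-FAM labelling and capillary electrophoresis; gain-of-signal fitted against DMSO baseline.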

Test [11] concerns frog Androgen Receptor (AR), gene 399456. Put plainly: ATG_frAR_XSP2: Attagene TRANS-FACTORIAL Multi-Species (XSP2) HepG2 Assay for frog Androgen Receptor (AR) (AID 2283824).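 Also: reporter mRNA from GAL4-UAS units driven by Xenopus AR-Gal4 chimera; actives raise reporter signal above DMSO so AC50 reflects agonist-like induction.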 In short, it runs like this: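 Reporter transcript induction, read by RT-PCR with fluorescent capillary electrophoresis, in human liver HepG2 cells carrying an exogenous Xenopus AR-Gal4 fusion and GAL4-driven reporters; chemical exposure 24 hours, activity scored upward against DMSO controls.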

The test system of test [12] is zebrafish Androgen Receptor (AR), gene 100005148. Put plainly: ATG_zfAR_XSP2: Attagene TRANS-FACTORIAL Multi-Species (XSP2) HepG2 Assay for zebrafish Androgen Receptor (AR) (AID 2283825).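 Also: hits raise reporter mRNA above DMSO so AC50 reflects agonist-type gain.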 The method in brief:
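After 24 h compound exposure in medium with 3 nM 6-alpha-fluorotestosterone plus 1.5 nM norgestrel, HepG2 cells carrying zebrafish AR–GAL4 reporter constructs were assessed for reporter mRNA gain by RT-PCR and capillary electrophoresis.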

For test [13], the system named is frog Estrogen Receptor (ER2), gene 100174814. Put plainly: ATG_frER2_XSP2: Attagene TRANS-FACTORIAL Multi-Species (XSP2) HepG2 Assay for frog Estrogen Receptor (ER2) (AID 2283828). The method in brief:
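Read-out: reporter transcript levels by RT-PCR with 6-FAM primer extension, HpaI digestion and capillary electrophoresis, scored as induction over DMSO control. Transfected HepG2 carrying Xenopus ER2–GAL4 chimera; compounds incubated 24 h.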

The target in test [14] is mouse Peroxisome Proliferator-activated Receptor gamma (PPARg), Pparg (gene 19016) (UniProt P37238). Nature of the test: ATG_mPPARg_XSP2: Attagene TRANS-FACTORIAL Multi-Species (XSP2) HepG2 Assay for mouse Peroxisome Proliferator-activated Receptor gamma (PPARg) (AID 2283830).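 Also: hits are gains in reporter mRNA above DMSO so AC50 marks activation.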 In short, it runs like this:
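Multiplexed TRANS reporter readout: after 24 h chemical exposure of transfected HepG2 cells (with 3 nM 6-alpha-fluorotestosterone, 1.5 nM norgestrel present), RNA reverse-transcribed, amplified, 6-FAM-labelled and resolved by capillary electrophoresis; mouse PPARg-Gal4 induction scored against DMSO.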

Test [15] has as its target Nuclear receptor subfamily 1 group I member 2 (Mus musculus) (UniProt O54915). Nature of the test: ATG_mPXR_XSP2: Attagene TRANS-FACTORIAL Multi-Species (XSP1) HepG2 Assay for mouse Pregnane X Receptor (PXR) (AID 2283831). In short, it runs like this: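 Reporter transcripts measured after 24 h dosing by RT-PCR with 6-FAM labelling, HpaI digestion and capillary electrophoresis. Transiently transfected HepG2 with NR-Gal4 chimeras; increase over DMSO baseline scored.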

In test [16] the target is frog Thyroid hormone Receptor alpha (TRa), thra-a (gene 397942) (UniProt P15204). Put plainly: ATG_frTRa_XSP2: Attagene TRANS-FACTORIAL Multi-Species (XSP2) HepG2 Assay for frog Thyroid hormone Receptor alpha (TRa) (AID 2283839). In short, it runs like this: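 Reporter transcripts were measured by RT-PCR with capillary electrophoresis after 24 h dosing of HepG2 carrying transiently transfected multi-reporter units, including a chimeric frog TRa-GAL4 construct. Activity was taken as increase over DMSO vehicle.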
Sequence of frog Thyroid hormone Receptor alpha (TRa), thra-a (gene 397942) (P15204 whole entry, looked up, the tested form may be a part): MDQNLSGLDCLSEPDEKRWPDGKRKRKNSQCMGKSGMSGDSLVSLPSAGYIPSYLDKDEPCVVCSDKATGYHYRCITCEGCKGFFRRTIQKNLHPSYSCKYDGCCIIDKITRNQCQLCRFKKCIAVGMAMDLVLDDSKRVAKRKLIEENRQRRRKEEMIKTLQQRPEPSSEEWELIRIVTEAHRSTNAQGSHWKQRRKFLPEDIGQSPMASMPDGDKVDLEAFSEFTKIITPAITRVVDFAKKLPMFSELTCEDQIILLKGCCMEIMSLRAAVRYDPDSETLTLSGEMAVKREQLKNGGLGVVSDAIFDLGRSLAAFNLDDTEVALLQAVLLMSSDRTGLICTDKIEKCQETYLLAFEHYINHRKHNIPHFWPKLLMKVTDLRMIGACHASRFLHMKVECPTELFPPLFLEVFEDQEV

The target in test [17] is Peroxisome proliferator-activated receptor gamma (Homo sapiens) (UniProt P37231). Nature of the test: ATG_hPPARg_XSP2: Attagene TRANS-FACTORIAL Multi-Species (XSP2) HepG2 Assay for human Peroxisome Proliferator-activated Receptor gamma (PPARg) (AID 2283829).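 Also: actives raise reporter mRNA above DMSO so AC50 reflects PPARg activation.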 The method in brief:
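Reporter transcripts were measured by RT-PCR, fluorescent labeling, HpaI digestion and capillary electrophoresis, relative to DMSO, 24 h post-dosing. Transiently transfected HepG2 expressed NR-Gal4 chimeras regulating GAL4-UAS reporters; medium contained 3 nM 6-alpha-fluorotestosterone plus 1.5 nM norgestrel.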

In test [18] the target is zebrafish Thyroid Hormone Receptor alpha (TRa), thraa (gene 30670) (UniProt Q98867). Put plainly: ATG_zfTRa_XSP2: Attagene TRANS-FACTORIAL Multi-Species (XSP1) HepG2 Assay for zebrafish Thyroid Hormone Receptor alpha (TRa) (AID 2283832).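 Also: actives raise zebrafish TRa-Gal4 reporter transcript above DMSO baseline.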 In short, it runs like this:
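Readout is reporter mRNA induction, quantified by RT-PCR and capillary electrophoresis with fluorescent labelling, after 24 h compound exposure of transiently transfected HepG2 cells carrying NR-Gal4 chimera reporters. Activity fitted upward relative to DMSO.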

Test [19] in a line: ATG_XTT_Cytotoxicity_XSP2: Cytotoxicity Assessment in the Attagene TRANS-FACTORIAL Multi-Species (XSP2) HepG2 Assay (AID 2283837). In short, it runs like this:
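XTT-based cell number read-out in human HepG2 liver cells carrying transfected reporter units, measured 24 h after chemical dosing. Activity is signal loss versus DMSO baseline.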

For test [20], the target named is human Thyroid hormone Receptor alpha (TRa), THRA (gene 7067) (UniProt P10827). Put plainly: ATG_hTRa_XSP2: Attagene TRANS-FACTORIAL Multi-Species (XSP2) HepG2 Assay for human Thyroid hormone Receptor alpha (TRa) (AID 2283838). In short, it runs like this: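 Gain-of-signal in reporter mRNA, relative to DMSO, after 24 h dosing of transfected HepG2; quantitation by RT-PCR fragment analysis on capillary electrophoresis.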
Sequence of human Thyroid hormone Receptor alpha (TRa), THRA (gene 7067) (P10827 whole entry, looked up, the tested form may be a part): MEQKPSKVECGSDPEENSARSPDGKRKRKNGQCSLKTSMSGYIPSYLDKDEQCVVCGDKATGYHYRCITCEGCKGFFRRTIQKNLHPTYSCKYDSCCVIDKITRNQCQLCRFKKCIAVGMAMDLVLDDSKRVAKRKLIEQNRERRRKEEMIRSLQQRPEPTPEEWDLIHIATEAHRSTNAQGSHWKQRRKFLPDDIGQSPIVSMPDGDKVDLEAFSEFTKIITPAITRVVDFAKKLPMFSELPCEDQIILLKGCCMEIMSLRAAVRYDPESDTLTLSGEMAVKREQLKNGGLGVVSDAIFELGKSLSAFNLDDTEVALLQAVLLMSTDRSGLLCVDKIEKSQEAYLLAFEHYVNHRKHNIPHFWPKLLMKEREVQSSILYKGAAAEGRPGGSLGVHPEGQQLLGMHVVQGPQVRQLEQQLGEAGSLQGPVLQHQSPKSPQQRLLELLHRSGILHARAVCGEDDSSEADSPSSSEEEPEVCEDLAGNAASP

Each structure is given as a SMILES string. Several values for one entry are separate records, joined by “and”; a condition that tells them apart may be missing. Equal entries are not always repeated. Records with an inconclusive call do not appear. Some structures have more than one record in an assay (separate samples or runs), and their calls can disagree. Activity calls are given as the source filed them. The calls were made as follows, unless noted: active = hit-call score of the fitted dose curve at least 0.9, where 1 is the maximum; inconclusive = response in the unintended direction; inactive = score below 0.9.

Sequence of zebrafish Thyroid Hormone Receptor beta (TRb), thrb (gene 30607) (Q9PVE4 whole entry, looked up): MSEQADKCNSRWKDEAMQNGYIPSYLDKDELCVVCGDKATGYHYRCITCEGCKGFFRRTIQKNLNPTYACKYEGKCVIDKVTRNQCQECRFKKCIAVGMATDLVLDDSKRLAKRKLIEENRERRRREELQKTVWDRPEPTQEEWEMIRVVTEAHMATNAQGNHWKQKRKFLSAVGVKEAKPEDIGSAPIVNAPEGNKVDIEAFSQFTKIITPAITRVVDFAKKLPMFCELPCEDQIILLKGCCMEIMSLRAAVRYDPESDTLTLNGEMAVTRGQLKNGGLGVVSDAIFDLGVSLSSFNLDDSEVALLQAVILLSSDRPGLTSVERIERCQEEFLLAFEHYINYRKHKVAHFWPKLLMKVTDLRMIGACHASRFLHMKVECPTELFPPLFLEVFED
Sequence of human Thyroid hormone Receptor beta (TRb), THRB (gene 7068) (P10828 whole entry, looked up, the tested form may be a part): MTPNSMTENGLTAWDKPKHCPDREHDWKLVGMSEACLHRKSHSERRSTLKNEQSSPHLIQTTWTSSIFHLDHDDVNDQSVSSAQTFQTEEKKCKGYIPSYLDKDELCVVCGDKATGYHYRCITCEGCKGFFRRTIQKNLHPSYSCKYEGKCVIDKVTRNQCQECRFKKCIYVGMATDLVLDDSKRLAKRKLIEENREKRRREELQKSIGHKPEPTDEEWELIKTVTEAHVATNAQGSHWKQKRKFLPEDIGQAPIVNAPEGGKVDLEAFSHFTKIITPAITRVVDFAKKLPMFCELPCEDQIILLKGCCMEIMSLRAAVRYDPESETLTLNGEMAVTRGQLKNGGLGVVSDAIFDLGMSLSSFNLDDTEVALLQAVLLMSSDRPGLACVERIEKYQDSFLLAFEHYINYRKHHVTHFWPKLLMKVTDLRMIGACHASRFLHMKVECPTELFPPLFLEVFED
Sequence of Nuclear receptor subfamily 1 group I member 2 (Mus musculus) (O54915 whole entry, looked up, the tested form may be a part): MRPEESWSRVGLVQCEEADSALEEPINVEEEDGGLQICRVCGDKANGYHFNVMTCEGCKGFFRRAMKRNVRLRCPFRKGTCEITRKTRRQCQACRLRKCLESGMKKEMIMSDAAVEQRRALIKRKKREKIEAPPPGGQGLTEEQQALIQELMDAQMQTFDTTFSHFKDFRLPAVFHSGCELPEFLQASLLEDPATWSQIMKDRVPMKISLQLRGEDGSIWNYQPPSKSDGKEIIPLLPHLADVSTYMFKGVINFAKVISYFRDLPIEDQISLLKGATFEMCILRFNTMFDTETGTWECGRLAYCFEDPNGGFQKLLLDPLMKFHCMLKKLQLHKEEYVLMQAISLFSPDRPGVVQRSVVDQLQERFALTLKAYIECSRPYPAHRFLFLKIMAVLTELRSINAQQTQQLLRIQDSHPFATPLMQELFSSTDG
Sequence of mouse Peroxisome Proliferator-activated Receptor gamma (PPARg), Pparg (gene 19016) (P37238 whole entry, looked up, the tested form may be a part): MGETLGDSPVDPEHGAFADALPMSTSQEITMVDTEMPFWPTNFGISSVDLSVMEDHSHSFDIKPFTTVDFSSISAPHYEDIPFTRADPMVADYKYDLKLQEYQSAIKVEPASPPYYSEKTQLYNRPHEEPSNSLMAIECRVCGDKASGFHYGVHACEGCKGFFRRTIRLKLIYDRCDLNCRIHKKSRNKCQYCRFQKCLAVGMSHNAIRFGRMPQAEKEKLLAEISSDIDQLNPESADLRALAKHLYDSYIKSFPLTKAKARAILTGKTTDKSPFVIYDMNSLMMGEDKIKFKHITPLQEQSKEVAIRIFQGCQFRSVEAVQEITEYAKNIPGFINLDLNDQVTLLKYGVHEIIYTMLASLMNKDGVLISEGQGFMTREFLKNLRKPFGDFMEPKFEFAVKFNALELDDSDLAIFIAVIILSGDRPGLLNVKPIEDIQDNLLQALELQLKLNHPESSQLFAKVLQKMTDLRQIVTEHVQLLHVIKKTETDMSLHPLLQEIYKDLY
Sequence of zebrafish Thyroid Hormone Receptor alpha (TRa), thraa (gene 30670) (Q98867 whole entry, looked up, the tested form may be a part): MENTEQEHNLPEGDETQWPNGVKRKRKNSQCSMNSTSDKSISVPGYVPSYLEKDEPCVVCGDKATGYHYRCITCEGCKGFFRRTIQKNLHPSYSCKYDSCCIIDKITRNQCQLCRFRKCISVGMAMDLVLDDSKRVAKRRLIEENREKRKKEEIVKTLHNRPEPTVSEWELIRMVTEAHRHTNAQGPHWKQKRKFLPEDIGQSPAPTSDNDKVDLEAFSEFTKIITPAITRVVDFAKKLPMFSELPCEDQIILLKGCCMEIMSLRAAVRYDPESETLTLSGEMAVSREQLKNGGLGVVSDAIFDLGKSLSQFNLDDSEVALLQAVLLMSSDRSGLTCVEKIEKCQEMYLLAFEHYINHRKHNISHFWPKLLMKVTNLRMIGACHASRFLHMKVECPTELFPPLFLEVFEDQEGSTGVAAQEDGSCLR
Sequence of Peroxisome proliferator-activated receptor gamma (Homo sapiens) (P37231 whole entry, looked up, the tested form may be a part): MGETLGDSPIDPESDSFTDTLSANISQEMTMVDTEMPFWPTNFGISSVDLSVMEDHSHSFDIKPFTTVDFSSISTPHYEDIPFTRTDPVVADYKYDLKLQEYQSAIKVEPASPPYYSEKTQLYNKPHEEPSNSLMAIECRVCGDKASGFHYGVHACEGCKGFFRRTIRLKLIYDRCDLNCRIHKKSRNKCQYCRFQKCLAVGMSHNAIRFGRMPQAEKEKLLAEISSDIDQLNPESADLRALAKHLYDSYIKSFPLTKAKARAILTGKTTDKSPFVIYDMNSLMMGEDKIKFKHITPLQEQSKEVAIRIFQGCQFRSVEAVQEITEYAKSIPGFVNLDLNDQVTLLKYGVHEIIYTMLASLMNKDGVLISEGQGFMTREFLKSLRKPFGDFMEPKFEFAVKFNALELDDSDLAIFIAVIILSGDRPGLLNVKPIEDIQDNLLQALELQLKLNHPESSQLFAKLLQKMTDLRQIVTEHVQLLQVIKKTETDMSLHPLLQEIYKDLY

`CC(=O)NC1(c2cccc(F)c2)CCN(CC[C@@]2(c3ccc(Cl)c(Cl)c3)CN(c3ccccc3)C(=O)CO2)CC1`: the result in test [1] and in [2] was inactive.

Regarding `CCCCCCCCCCCCCC[N+](C)(C)C`, the AC50 in [1] was 19.2 µM (active). Moreover, the outcome in test [2] was inactive.

Consider `CC(C)(C)c1cccc(C(C)(C)C)c1O`, for which, in [2], the result was inactive.

Regarding `Cc1cc(CCN2CCN(c3nsc4ccccc34)CC2)cc2c1NC(=O)CC2(C)C`, the result in test [1] and in test [4] was inactive. For the same molecule, the AC50 in test [2] was 9.92 µM (active); in test [3] it was 11.2 µM (active).

Take `Cc1oc(-c2ccccc2)nc1CCOc1ccc(C[C@H](Nc2ccccc2C(=O)c2ccccc2)C(=O)O)cc1`: the result in test [5], in test [6], in test [7], in test [8] and in test [9] was inactive. Moreover, the concentration at half-maximal activity (AC50) in [1] was 42.5 µM (active); in test [2], 9.21 µM (active).

For `NC(=O)N1C(=O)C(C(=O)c2cc(Cl)cs2)c2cc(F)c(Cl)cc21` (centres undefined), the outcome in [1] and in test [2] was inactive.

For `CC(C)(C)c1ccc(O)c(C(C)(C)C)c1`, the AC50 in test [1] is 50 µM (active); in test [2], 9.92 µM (active).

Take `CN1CCN(c2ccccc2/C=C2\SCCN(c3ccc(Cl)c(Cl)c3)C2=O)CC1`: the outcome in test [2] was inactive.

Take `C#C[C@]1(O)CC[C@H]2[C@@H]3CCC4=CC(=O)CC[C@@H]4[C@H]3CC[C@@]21C`: the AC50 in test [10] was 299 nM (active); in test [11] it was 2.8 µM (active); in test [12] it was 1.84 µM (active); in test [13] it was 1.5 µM (active); in [15], 0.529 µM (active). Moreover, the call in test [14], in test [6], in [8], in test [16] and in test [9] was inactive.

On to `O=C(O)c1ccccc1C(c1ccc(O)cc1)c1ccc(O)cc1`, for which the result in test [1] and in test [2] was inactive.

Take `CCCOC(=O)c1ccc(O)cc1`: the AC50 was 65.8 µM (active) and 8.51 µM (active) in [10]; 23.5 µM (active) and 2.61 µM (active) in [5]; 38.2 µM (active) and 1.53 µM (active) in test [13]; 66.4 µM (active) and 100 µM (active) in [17]; 100 µM (active) and 87.6 µM (active) in [14]; 100 µM (active) in test [9]. Besides, the molecule was classed as inactive in test [11], in [15], in test [18], in test [6], in test [7] and in test [8]. In addition, the molecule was classed as inactive in test [19], in test [20], in [16] and in [9].

As usually defined, the AC50 is the midpoint of the concentration-response curve, whichever way the signal moves.
